Only some compounds are listed: those with a hit (about 10% of all), similar ones and a draw of the others.
MCF10A rerep – DNA re-replication induction in MCF 10a cells; Potency, µM (doses to about 46.1 µM), for the others: at the highest dose activity, positive = re-replication, most hits filed as activators; 2.9% of 350,000 active; MCF 10A DNA re-replication, Hoechst nuclear intensity, 48 h; also: % of control where 0% means no effect; nearly all actives have a fitted effect of over 50% in size
ELG1 DNA repair – blocks ELG1-dependent DNA repair in HEK293T cells | HEK293T ELG1-luciferase reporter, luminescence, 16 h; DNA damage induced by 5-fluorouridine | Potency, µM (top dose mostly 46.1 µM), without a hit: at the top dose activity change, negative = inhibition, actives largely listed as inhibitors | 2.3% of 330,000 active | AID 504467; also: % is scaled to controls: 0 for no effect and ±100 for the full control effect; nearly all actives have a fitted effect of over 55% in size
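Quantitative HTS, concentration-response format. 2,000 cells/well co-treated with 5-fluorouridine and compound, 16 hr in 5% CO2 at 37 °C; ONE-Glo luminescence read after 30 min.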
SW480 rereplic – inducers of DNA re-replication in SW480 colon cancer cells; SW480 DNA re-replication, Hoechst DNA content imaging, 48 h; Potency, µM (titrated, usually from 46.1 µM), inactives show top-dose re-replication activation, actives largely listed as activators; 1.8% of 340,000 active; also: % of control where 0% means no effect; nearly all actives have a fitted effect of over 55% in size
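First, 250 cells per well were seeded. Next, compound or vehicle (23 nL) was pinned in, plates sat 48 hr at 37 C. Finally Hoechst was added for 40 min before fluorescence scanning.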
RORg inh – inhibitors of mouse ROR gamma transcriptional activity | Drosophila S2 Gal4-RORgamma UAS-luciferase reporter, 20 h | Potency, µM (series often up to 53.6 µM), inactives show at the highest dose activity change, negative = inhibition, actives largely listed as inhibitors | 5.4% of 310,000 active | AID 2551; also: % is scaled to controls: 0 for no effect and ±100 for the full control effect; nearly all actives have a fitted effect of over 60% in size
Target sequence (P51450 whole entry, looked up, the tested form may be a part): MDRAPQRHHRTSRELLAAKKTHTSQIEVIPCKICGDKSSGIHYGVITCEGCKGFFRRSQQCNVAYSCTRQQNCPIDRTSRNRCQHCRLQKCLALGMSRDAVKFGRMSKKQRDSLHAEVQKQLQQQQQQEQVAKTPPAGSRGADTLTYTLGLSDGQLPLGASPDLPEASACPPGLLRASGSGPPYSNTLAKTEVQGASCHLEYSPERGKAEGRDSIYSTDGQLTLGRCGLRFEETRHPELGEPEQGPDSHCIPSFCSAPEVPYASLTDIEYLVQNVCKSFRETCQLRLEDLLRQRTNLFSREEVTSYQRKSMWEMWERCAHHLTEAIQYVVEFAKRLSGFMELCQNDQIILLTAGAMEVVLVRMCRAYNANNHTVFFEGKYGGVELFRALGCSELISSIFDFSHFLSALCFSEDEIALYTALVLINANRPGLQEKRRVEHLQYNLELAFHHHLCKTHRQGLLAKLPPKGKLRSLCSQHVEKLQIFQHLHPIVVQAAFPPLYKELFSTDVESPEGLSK
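A Gal4/UAS one-hybrid system in insect cells: metallothionein-promoter Gal4–ROR gamma fusion plus Photinus luciferase reporter. Copper sulfate 700 uM final, 20 hr ambient incubation, luminescent detection after 10 min with reagent.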
VP16 counter – Gal4-VP16 reporter inhibition counter-screen. Drosophila S2 Gal4-VP16 UAS-luciferase, luminescence, 20 h. Potency, µM (series often up to 53.6 µM), for the others: at the highest dose activity, negative = inhibition, usual class: inhibitors. 3.5% of 310,000 active;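 also: Gal4-VP16 expression switched on by copper sulfate through the metallothionein promoter; % is scaled to controls: 0 for no effect and ±100 for the full control effect; nearly all actives have a fitted effect of over 50% in size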
The depositor's hits bear a star; ? = inconclusive; . = no result given; [ ] = another dose, or the depositor's remark. Calls follow the shape of the dose curve; as a rule, active = well fitted curve in the direction sought with a large enough effect; inconclusive = small, poorly fitted or top-dose-only effect, or another doubt; inactive = no such curve, though single readings can be large; an effect the other way counts as inactive or inconclusive. Potency is read from the fitted curve at half-maximal effect.

SMILES | MCF10A rerep | ELG1 DNA repair | SW480 rereplic | RORg inh | VP16 counter
CCN1C(=O)NC(c2ccccc2)C1=O (centres undefined) | -0.7% | 19.2% | -80.1% | . | .
O=C(Nc1ccc(F)cc1)c1cc(-c2ccncc2)nc2c(Cl)cccc12 | ? | ? | 20.1% | 2.7% | -3.8%
CN(C)/C=C(\C(=O)c1cccc(Cl)c1)c1nnnn1-c1ccccc1 | -0.8% | -1.0% | ? | 14.1µM* | ?
COc1ccc(NC(=S)N2CCC(N(C)CC3CCCO3)CC2)cc1Cl (centres undefined) | 4.8% | ? | . | -12.7% | -0.4%
COc1ccc(CNC(=O)C(=O)NCC2OCCN2S(=O)(=O)c2ccc(OC)cc2)cc1 (centres undefined) | 1.3% | . | 15.2% | . | .
Cc1sc2nc(C3CC3)nc(N3CCN(C(=O)c4ccc(Cl)cc4)CC3)c2c1C | ? | 23.1µM* | 6.8% | 5.5% | -6.5%
CN(C)C(=O)C(OC(=O)c1ccc2c(c1)CCCC2)c1ccccc1 (centres undefined) | -5.4% | -0.4% | -98.6% | -0.3% | 3.8%
CN(C(=O)COC(=O)c1ccccc1C(=O)c1ccccc1)c1ccccc1 | 4.0% | 12.4% | 5.0% | . | .
C=CCNC(=O)N1CCC(c2nc3ccccc3s2)CC1 | 13.7% | ? | -2.1% | 4.9% | -13.3%
N#C/C(=N\Nc1ccccc1)C(N)=S | -30.8% | ? | -0.8% | 12.6µM* | ?
O=C(N/N=C/c1ccco1)c1ccc(NC(=O)c2ccccc2Cl)cc1 | 0.1% | 4.0% | -127.2% | 1.1% | 0.0%
CC(=O)Nc1sc(C)c(C)c1C(=O)OCC(=O)N(C)c1c(N)n(Cc2ccccc2)c(=O)[nH]c1=O | 0.6% | 7.8% | -4.5% | . | .
CC(OC(=O)CC1CCCC1)C(=O)Nc1ccc(S(N)(=O)=O)cc1 (centres undefined) | -22.9% | 7.1% | -28.4% | . | .
Cc1cccc(NC(=S)NC(=O)/C=C/c2ccco2)n1 | -2.0% | ? | 1.3% | 10µM* | ?
Cc1ccc(NC(=S)NNC(=O)c2cn(C)nc2C)cc1 | 15.0% | ? | -2.4%[9.22 µM] | 11.2µM* | -2.3%
O=c1c(-c2ccccc2)c1-c1ccccc1 | ? | . | 5.96µM* | ? | 0.794µM*
COc1ccccc1CNC(=S)Nc1ccc(S(N)(=O)=O)cc1 | 8.9% | -5.1% | 25.1% | 2.1% | -1.5%
Cc1cc(O)ccc1Nc1nc(-c2sc(N)nc2C)cs1 | -4.6% | -23.8% | -3.3% | -27.5% | 0.5%
CCCCn1c(N)c(C(=S)NC(=O)CC(C)C)c(=O)n(C)c1=O | ? | 1.7% | -0.9% | 1.12µM* | 1.12µM*
Cc1ccc(S(=O)(=O)NCc2ccc(C(=O)N3CCN(c4ccccn4)CC3)cc2)cc1 | 26.0% | ? | 15.2% | 31.0% | -2.7%
COc1ccccc1NC(=S)N(Cc1ccc(C)cc1)Cc1ccccn1 | 1.0% | -26.5% | -1.3% | 18.5% | 9.3%
Cc1cc(C)n2nc(C(=O)OCC(=O)N3CC(C)CC(C)C3)nc2n1 (centres undefined) | -1.8% | 12.7% | -8.8% | . | .
O=CN1CCN(c2ncnc3c2nnn3Cc2c(F)cccc2Cl)CC1 | ? | 6.4% | 1.9% | 1.4% | -0.8%
CCCCn1c(C(C)NC(=O)COC)nc2ccccc21 (centres undefined) | 4.6% | -0.3% | 1.0% | -3.5% | -0.3%
COc1cccc(Cl)c1NC(=O)N1CCc2c([nH]c3ccccc23)C1C(F)(F)F (centres undefined) | 5.8µM* | ? | ? | ? | -3.6%
SMILES | MCF10A rerep | ELG1 DNA repair | SW480 rereplic | RORg inh | VP16 counter
COc1ccc(CN(N=O)C2CC(=O)N(c3ccc(OC)cc3)C2=O)cc1 (centres undefined) | 0.4% | 2.3% | -18.0% | ? | 14.1µM*
O=C1OC2C[C@H]1[C@@H]1C(=O)N(Cc3ccccc3)CCC1C2I (some centres undefined) | . | . | . | -7.4% | 2.7%
COc1ccc(NC(=O)CNC(=O)c2nn(-c3ccc(OC)c(OC)c3)c(=O)c3ccccc23)c(OC)c1 | -7.6% | ? | -8.3% | -1.6% | -25.6%
COc1cc(/C=C2\C(=O)ON=C2c2ccccc2)cc(Br)c1O | ? | -1.5% | ? | ? | ?
CSc1nnc(C)c(/C=C/Nc2ccc(F)cc2)n1 | ? | -21.8% | 0.5% | -9.5% | 10.4%
O=C(CCc1nc2ccccc2c(=O)[nH]1)NNC(=O)c1cccc(Cl)c1 | 14.6% | -5.7% | 29.1µM* | . | .
COc1ccc(C(=O)Nc2cc(C)nn2-c2nc3ccccc3[nH]2)c(OC)c1 | ? | 23.1µM* | -44.3% | 2.24µM* | 3.98µM*
COC(=O)[C@@H](Cc1c[nH]c2ccccc12)NC(=O)c1ccc2c(c1)OCO2 | -5.3% | 10.1% | 2.6% | 8.91µM* | ?
CSc1cccc(NC(=S)N(Cc2ccc(C)cc2)Cc2ccccn2)c1 | ? | ? | -3.2% | 12.6µM* | -9.6%
C[C@H](NC(=O)c1[nH]cnc1C(=O)Nc1ccc(Cl)cc1)c1ccccc1 | 16.4µM* | -26.4% | -30.7%[9.22 µM] | . | .
COc1ccc(CC(=O)Nc2nncs2)cc1OC | -7.5% | ? | 8.2µM* | -3.5% | -3.3%
COc1cc2c(cc1OC)C(C)N(C(=O)c1cc(Cl)nc(Cl)c1)CC2 (centres undefined) | 9.2µM* | ? | 8.2µM* | -8.8% | -0.5%
C=C(C(=O)c1ccccc1)C(CC(=O)c1ccccc1)c1ccccc1 (centres undefined) | 9.2µM* | 13µM* | 18.4µM* | ? | -91.2%
NCCS(=O)(=O)O | -3.1% | . | -7.3% | 32.8%[10 µM] | -3.9%
CC(=O)c1ccc(N2CCN(C(=O)Nc3ccc(Cl)cc3)CC2)cc1 | 12.8% | 16.4µM* | -3.6% | 22.5% | -2.6%
CCOc1ccc(NC(=O)COC(=O)C2C3CC4OC(=O)C2C4C3)cc1 (centres undefined) | 13.8% | 7.7% | -10.9% | 8.5% | -9.3%
O=C(Nc1ccccc1-c1ccccc1)c1ccc(Cl)c([N+](=O)[O-])c1 | 9.2µM* | -17.5% | -3.5% | 27.2% | -1.1%
Cc1cc(C)n(-c2ccc(C(=O)Nc3ccc(S(=O)(=O)NCc4ccco4)cc3)cc2)n1 | 16.7% | ? | 12.6% | ? | 15.8µM*
O=C(NCc1ccccn1)[C@H]1C[C@@H]1[C@H](NP(=O)(c1ccccc1)c1ccccc1)c1ccccc1 | 3.8% | 0.0% | 11.5% | -24.6% | -3.0%
CCc1ccc(C(=O)COC(=O)C2CCN(c3ccc(C(F)(F)F)cn3)CC2)cc1 | -1.9% | 11.2% | -1.1% | . | .
O=C(Nc1nc(-c2nc3ccccc3s2)cs1)c1ccco1 | 0.7% | ? | -12.8% | ? | 5.7%
Cc1nc2ccccc2n1Cc1ccccc1Br | -7.9% | -4.4% | 1.2% | ? | 12.6µM*
COc1ccc(C2C(C#N)=C(N)Oc3cc(N)ccc32)cc1 (centres undefined) | 13.7% | -6.0% | -8.6% | -3.1% | 1.8%
COc1c(C(=O)NCCSC(C)(C)C)ccc2ccccc12 | 3.7% | ? | 0.3% | 2.24µM* | 0.0%
CCn1c(CSCc2ccc(C)cc2)n[nH]c1=S | 3.4% | 0.9% | -2.0% | 5.62µM* | 3.55µM*
COc1ccc(S(=O)(=O)N[C@@H](C)C(=O)OCC(=O)Nc2cc3oc4ccccc4c3cc2OC)cc1 | 4.6% | ? | 0.9% | ? | 15.8µM*
FC(F)Oc1ccc(NC(=S)N2CCc3ccccc32)cc1 | -0.5% | -3.3% | -4.7% | 8.91µM* | -89.6%
